Assay outcomes: PubChem, National Center for Advancing Translational Sciences (NCATS)
In the library only some 17% were active in any assay of this set; here they are far more common.
DT40 TDP1 CPT = DT40-hTDP1 cell growth loss with CPT; chicken DT40 Tdp1-/-;hTDP1 cells + 20 nM CPT, ATP luminescence, 48 h; Potency, µM (doses to about 46.2 µM), for inactives: at the highest dose activity change, negative = growth inhibition, most hits filed as inhibitors; 12% of 420,000 active; note: % is set by controls: 0 for no effect and ±100 for the full control effect; nearly all actives have a fitted effect of over 55% in size
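Chicken DT40 Tdp1-/- cells stably complemented with human TDP1 were seeded at 400 cells/well in medium containing 20 nM camptothecin, exposed to pin-transferred compounds, and grown at 37 °C for at least 48 hr. Viability was read as ATP luminescence.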
TGFb inhibitor = TGF-b pathway inhibition. Potency, µM (series often up to 46.1 µM), for inactives: at the top dose activity, negative = inhibition, hits mostly inhibitors. AID 588855. 1.2% of 410,000 active. HepG2 CAGA-GFP TGF-b/SMAD3 reporter, GFP fluorescence, 18 h; TGF-beta stimulated, 500 pg/mL final; note: % is set by controls: 0 for no effect and ±100 for the full control effect; nearly all actives have a fitted effect of over 65% in size
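First, reporter cells (HEPG2 CAGA-GFP) rested 2 h at 37 degrees C. Next, compounds were pinned in and TGF-beta added to 500 pg/mL final. After 18 h, GFP was imaged per cell and summed per well.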
HT1080 IDH1KD tx = kills HT-1080 cells with IDH1 knockdown | HT-1080 IDH1 knockdown viability, ATP luminescence, 48 h | Potency, µM (top dose mostly 46.1 µM), inactives show top-dose activity, negative = toxicity, usual class: cytotoxic | 2% of 360,000 active | AID 686971;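 note: 0% = DMSO wells and -100% = cell-free medium wells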
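After a 2 h attachment period, IDH1KD HT-1080 cells took pin-transferred compound for 48 h at 37 °C; ATP-based luminescence after 10 min room-temperature reagent incubation reported viability.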
TDP1 cell noCPT = qHTS for Inhibitors of human tyrosyl-DNA phosphodiesterase 1 (TDP1): qHTS in cells in absence of CPT | DT40 Tdp1-/- hTDP1 cells, no CPT, ATP luminescence, 48 h | Potency, µM (doses to about 46.2 µM), for the others: at the highest dose activity change, negative = growth inhibition, hits mostly inhibitors | 15% of 420,000 active; note: % is set by controls: 0 for no effect and ±100 for the full control effect; nearly all actives have a fitted effect of over 55% in size
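Growth of hTDP1-complemented DT40 Tdp1-knockout cells is measured by ATP luminescence after at least 48 hr compound exposure at 37 °C, with DMSO substituting for the 20 nM CPT used in the parallel screen.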
HT1080-NT tox = kills 2HG-producing HT-1080-NT fibrosarcoma cells; HT-1080-NT fibrosarcoma viability, CellTiter-Glo ATP luminescence, 48 h; 1.6% of 360,000 active; Potency, µM (titrated, usually from 46.1 µM), for inactives: top-dose activity, negative = less viability, usual class: cytotoxic;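 note: NT is the 2HG producing partner of a matched IDH1 knockdown line; 0% = DMSO-treated cells and -100% = media-only wells without cells; nearly all actives have a fitted effect of over 55% in size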
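Viability by CellTiter-Glo luminescence after 48 h compound exposure at 37C of HT-1080-NT cells (750/well, RPMI, 5% FBS). % activity scaled between DMSO wells and medium-only wells, then curve-fitted and categorized by curve class.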
HepG2 tox = kills HepG2 cells in TGF-b inhibitor counter-screen. Potency, µM (top dose mostly 46.1 µM), inactives show at the highest dose activity change, negative = cytotoxicity, actives largely listed as cytotoxic. HepG2 CAGA-GFP viability, ATP luminescence, 18 h. AID 588856. 0.76% of 410,000 active
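CellTiter-Glo luminescence gave cytotoxicity after 18 hours at 37 degrees C. The cells were HepG2 CAGA-GFP in 1% FBS DMEM, stimulated with 500 pg/mL TGF-beta after compound addition. %Activity was normalised to no-cell wells (complete cell-killing) and DMSO (no toxicity), and curves were fitted and classified.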
Starred values were filed as active, the others as inactive; [ ] = remark or other dose. Calls come from the whole dose curve; as a rule, active = well fitted curve in the direction sought with a large enough effect; inconclusive = small, poorly fitted or top-dose-only effect, or another doubt; inactive = no such curve, though single readings can be large; an effect the other way counts as inactive or inconclusive. Potency is the fitted concentration of half-maximal effect.

How did CC(C)c1ccc(NC(=O)C2CCCN(S(=O)(=O)c3ccc4[nH]c(=O)oc4c3)C2)cc1 (configuration not stated) do in these assays?
DT40 TDP1 CPT: -26%; TGFb inhibitor: 5%; TDP1 cell noCPT: inconclusive; HepG2 tox: -16%

How did O=C(NCCN1CCOCC1)C1CCN(Cc2ccccc2O)CC1 do in these assays?
DT40 TDP1 CPT: 22%; TGFb inhibitor: -7%; HT1080 IDH1KD tx: 3%; TDP1 cell noCPT: -9%; HT1080-NT tox: -2%; HepG2 tox: -1%

Results for Cc1nn2c(=O)cc(COc3ccc(/C=C(\C#N)C(=O)Nc4ccc(F)cc4)cc3)nc2s1 ?
DT40 TDP1 CPT: -13%; TGFb inhibitor: -15%; TDP1 cell noCPT: 4%; HepG2 tox: -1%

How did O=C(NC1CCCCCC1)c1ccc2c(c1)sc1nc(-c3ccc(F)cc3)cn12 do in these assays?
DT40 TDP1 CPT: inconclusive; TGFb inhibitor: -8%; TDP1 cell noCPT: 6.5µM*; HepG2 tox: -11%

What do the screens show for `COc1ccc2[nH]c(CN3CCN(CC(C)C)C(CCO)C3)c(C)c2c1` (configuration not stated)?
DT40 TDP1 CPT: -17%; TGFb inhibitor: -8%; HT1080 IDH1KD tx: -19%; TDP1 cell noCPT: 23µM*; HT1080-NT tox: 0%; HepG2 tox: -34%

How did COCCNc1nc(-c2ccc(N(C)C)cc2)nc2ccccc12 do in these assays?
DT40 TDP1 CPT: inconclusive; TDP1 cell noCPT: 21µM*

What do the screens show for `COc1ccc(-c2[nH]c(-c3ccc(Cl)cc3)nc2SCC(=O)Nc2nccs2)cc1`?
DT40 TDP1 CPT: 16µM*; TGFb inhibitor: inconclusive; HT1080 IDH1KD tx: inconclusive; TDP1 cell noCPT: 23µM*; HT1080-NT tox: inconclusive; HepG2 tox: -65%

What do the screens show for `CC(=O)Nc1ccc(S(=O)(=O)N(Cc2ccccc2)C(C)C)cc1`?
DT40 TDP1 CPT: 16µM*; TGFb inhibitor: -7%; HT1080 IDH1KD tx: -17%; TDP1 cell noCPT: 21µM*; HT1080-NT tox: -15%; HepG2 tox: 2%

Results for Cc1cc(Br)c2[nH]cc(CCNC(=O)c3ccco3)c2c1 ?
DT40 TDP1 CPT: -23%; TGFb inhibitor: -18%; HT1080 IDH1KD tx: 0%; TDP1 cell noCPT: inconclusive; HT1080-NT tox: 16%; HepG2 tox: -39%

Results for C=Cc1ccc(CSc2nc(-c3ccccc3C)nc3c2Cc2c(CO)cnc(C)c2O3)cc1 ?
DT40 TDP1 CPT: inconclusive; TGFb inhibitor: -8%; TDP1 cell noCPT: 21µM*; HepG2 tox: -2%

What do the screens show for `COc1cc([N+](=O)[O-])ccc1NC(=O)NCCCN1CCCC1=O`?
DT40 TDP1 CPT: -14%; TGFb inhibitor: 6%; HT1080 IDH1KD tx: 4%; TDP1 cell noCPT: 9%; HT1080-NT tox: 5%; HepG2 tox: -43%

What do the screens show for `COc1cccc(NC(=O)c2cc3c(=O)n(Cc4cccnc4)ccc3nc2C)c1`?
DT40 TDP1 CPT: 3%; TGFb inhibitor: 14%; TDP1 cell noCPT: -30%; HepG2 tox: -17%

Results for COC(=O)C1CCCCN1Cc1ccc2c(c1)CN(C(=O)c1cc(C)nc3cc(F)ccc13)CCO2 (configuration not stated) ?
DT40 TDP1 CPT: 11%[9.04 µM]; TDP1 cell noCPT: inconclusive

What do the screens show for `CC[C@@H](C)CCCCC(=O)N[C@@H](CCNCS(=O)(=O)O)C(=O)N[C@H](C(=O)N[C@@H](CCNCS(=O)(=O)O)C(=O)N[C@H]1CCNC(=O)[C@H]([C@@H](C)O)NC(=O)[C@H](CCNCS(=O)(=O)O)NC(=O)[C@H](CCNCS(=O)(=O)O)NC(=O)[C@H](CC(C)C)NC(=O)[C@@H](CC(C)C)NC(=O)[C@H](CCNCS(=O)(=O)O)NC1=O)[C@@H](C)O`?
DT40 TDP1 CPT: inconclusive; TDP1 cell noCPT: 9.4µM*

What do the screens show for `Cc1ccc(/C=N/Nc2nc(N3CCCCC3)nc(N3CCCCC3)n2)o1`?
DT40 TDP1 CPT: 1%; TGFb inhibitor: 17%; HT1080 IDH1KD tx: 1%; TDP1 cell noCPT: inconclusive; HT1080-NT tox: -1%; HepG2 tox: -1%

Results for Cc1c(C(=O)N2CCCCCC2)c(S(=O)(=O)N(Cc2ccccc2)C(C)(C)C)c(C)n1C ?
DT40 TDP1 CPT: inconclusive; TGFb inhibitor: -23%; TDP1 cell noCPT: 21µM*; HepG2 tox: -18%

What do the screens show for `COc1ccc(Br)cc1S(=O)(=O)N1CCN=C1c1ccccc1`?
DT40 TDP1 CPT: -30%; TGFb inhibitor: 8%; HT1080 IDH1KD tx: 4%; TDP1 cell noCPT: inconclusive; HT1080-NT tox: 0%; HepG2 tox: 2%

Results for CCC(=O)OC1CC(C)N(C(=O)c2ccccc2)c2ccc(C)cc21 (configuration not stated) ?
DT40 TDP1 CPT: 11µM*; TGFb inhibitor: 0%; HT1080 IDH1KD tx: -2%; TDP1 cell noCPT: 14µM*; HT1080-NT tox: -1%; HepG2 tox: -24%

How did Cn1c(C(=O)NC2CCCCCC2)cc2c(=O)n(C)c3ccccc3c21 do in these assays?
DT40 TDP1 CPT: 15µM*; TGFb inhibitor: 17%; HT1080 IDH1KD tx: 8%; TDP1 cell noCPT: 16µM*; HT1080-NT tox: inconclusive; HepG2 tox: 0%

How did Cc1cc(C(=O)Nc2ccccc2C)c2ccccc2n1 do in these assays?
DT40 TDP1 CPT: -3%; TGFb inhibitor: 0%; HT1080 IDH1KD tx: 1%; TDP1 cell noCPT: -7%; HT1080-NT tox: 3%; HepG2 tox: 4%

What do the screens show for `CCN1C(=O)[C@H]2[C@@H](c3ccc(-c4ccc(OC)cc4)cc3)N3CCCC[C@@]3(C(=O)OC)[C@H]2C1=O`?
DT40 TDP1 CPT: inconclusive; TGFb inhibitor: -16%; HT1080 IDH1KD tx: 9%; TDP1 cell noCPT: 16µM*; HT1080-NT tox: 2%; HepG2 tox: -5%

How did CCCCC(=O)NC1(C(F)(F)F)C(=O)Nc2c1c(=O)[nH]c(=O)n2-c1ccc(C)c(C)c1 (configuration not stated) do in these assays?
DT40 TDP1 CPT: -14%; TGFb inhibitor: 3%; TDP1 cell noCPT: -6%; HepG2 tox: 0%

What do the screens show for `NC(=O)CSc1nc2ccccc2c(=O)n1-c1ccccc1`?
DT40 TDP1 CPT: 2%; TGFb inhibitor: -1%; HT1080 IDH1KD tx: -17%; TDP1 cell noCPT: 10%; HT1080-NT tox: 4%; HepG2 tox: 2%
